Measured values from PubChem BioAssay (Tox21).
Where “and” joins values, the source holds several entries; their conditions need not be identical. Equal values may be shown once. Inconclusive results are not listed. A structure can be active in one record and inactive in another. Calls of active or inactive are those of the source. Calls come from the whole dose curve; as a rule, active = well fitted curve in the direction sought with a large enough effect in the repeat runs; inconclusive = weak or mixed curves; inactive = no such curve, though single readings can be large; an effect the other way counts as inactive or inconclusive.

Molecular target: Aromatase (Homo sapiens) (UniProt P11511)
Sequence (P11511 whole entry, looked up): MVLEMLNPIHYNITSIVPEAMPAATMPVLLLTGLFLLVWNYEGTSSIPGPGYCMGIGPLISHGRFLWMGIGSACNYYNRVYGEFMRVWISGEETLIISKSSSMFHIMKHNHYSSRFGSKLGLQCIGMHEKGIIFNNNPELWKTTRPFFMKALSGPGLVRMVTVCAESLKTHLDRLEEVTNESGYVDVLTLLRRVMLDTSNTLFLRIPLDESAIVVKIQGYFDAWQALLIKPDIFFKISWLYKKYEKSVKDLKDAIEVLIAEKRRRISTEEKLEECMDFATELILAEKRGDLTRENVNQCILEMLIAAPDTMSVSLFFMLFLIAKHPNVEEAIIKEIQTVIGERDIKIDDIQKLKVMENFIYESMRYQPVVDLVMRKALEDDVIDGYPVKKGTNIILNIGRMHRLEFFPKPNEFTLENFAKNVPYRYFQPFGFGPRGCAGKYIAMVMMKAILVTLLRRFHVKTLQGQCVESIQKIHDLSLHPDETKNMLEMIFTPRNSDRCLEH
Test: qHTS assay to identify aromatase inhibitors (AID 743083); note: nearly all actives have a fitted effect of over 55% in size
Conditions: MCF-7 aro ERE, testosterone-driven ERE luciferase, 24 h; series mostly up to 70.3 µM
Potency is the fitted concentration of half-maximal effect.

Row | SMILES | Potency
1 | C=C(C)C(=O)OCC[N+](C)(C)C | inactive
2 | CCCCCCCC[N+](CCCCCCCC)(CCCCCCCC)CCCCCCCC | 2.16 µM (active)
3 | CC(C)n1nc(-c2cc3cc(O)ccc3[nH]2)c2c(N)ncnc21 | 0.335 µM (active)
4 | CCCC1O[C@@H]2C[C@H]3[C@@H]4CCC5=CC(=O)C=C[C@]5(C)[C@H]4[C@@H](O)C[C@]3(C)[C@]2(C(=O)CO)O1 (stereo partly specified) | inactive
5 | N#CSc1ccc(N)c([N+](=O)[O-])c1 | 27.5 µM (active)
6 | On1ccccc1=S | 0.382 µM (active)
7 | CC1=C(C(=O)OC(C)C)C(c2cccc([N+](=O)[O-])c2)C(C(=O)OC2CN(C(c3ccccc3)c3ccccc3)C2)=C(N)N1 (stereo unspecified) | 29.8 µM (active)
8 | COc1ccc(C(=O)/C(Br)=C\C(=O)O)cc1 | 48.6 µM (active)
9 | CCCCCCCCCCCCCCCC[N+](C)(C)CCN(Cc1ccc(OC)cc1)c1ncccn1 | 12.7 µM (active)
10 | O=C1Cc2cc(CCN3CCN(c4nsc5ccccc45)CC3)c(Cl)cc2N1 | inactive
11 | C=CC(=O)OCC(CO)(COCC(COC(=O)C=C)(COC(=O)C=C)COC(=O)C=C)COC(=O)C=C | 2.4 µM (active)
12 | [O-][n+]1ccccc1SSc1cccc[n+]1[O-] | 0.15 µM (active)
13 | Cc1nc(-c2ccc3c(c2)CCN(CCC2CCC(NC(=O)/C=C/c4ccc(F)cc4)CC2)CC3)no1 (stereo unspecified) | inactive

System: not listed separately
Test: qHTS assay to identify aromatase inhibitors - cell viability counter screen (AID 743084);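 note: cells stimulated with testosterone during compound exposure; nearly all actives have a fitted effect of over 55% in size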
Conditions: MCF-7 aro ERE viability, CellTiter-Fluor, 24 h; series mostly up to 70.3 µM

Row | SMILES | Potency
14 | Cc1ccc(-n2nc(C(C)(C)C)cc2NC(=O)Nc2ccc(OCCN3CCOCC3)c3ccccc23)cc1 | inactive
15 | Cc1ccc2oc(CN(Cc3ccccc3)C(=O)Nc3c(F)cc(F)cc3F)c(-c3ccc(Cl)cc3)c2c1 | inactive
16 | O=C1C=CC(=O)N1 | 9.95 µM (active)
17 | CC(C)(C)NC(=O)[C@@H]1C[C@@H]2CCCC[C@@H]2CN1C[C@@H](O)[C@H](Cc1ccccc1)NC(=O)[C@H](CC(N)=O)NC(=O)c1ccc2ccccc2n1 | 11.9 µM (active) and 13.9 µM (active)
18 | CC(C)CCCCCCCCCCCCCCC(=O)O | inactive
19 | Cc1ccc(O)c(C(C)(C)C)c1 | 17.2 µM (active) and inactive
20 | CCCCc1oc2ccc(NS(C)(=O)=O)cc2c1C(=O)c1ccc(OCCCN(CCCC)CCCC)cc1 | 29.8 µM (active)
21 | Cc1cccc(CN2CCN(C(c3ccccc3)c3ccc(Cl)cc3)CC2)c1 (stereo unspecified) | inactive
22 | O=C(Nc1cccc(Cl)c1)OCC#CCCl | 24.3 µM (active)
23 | Cc1onc(-c2c(Cl)cccc2Cl)c1C(=O)N[C@@H]1C(=O)N2[C@@H]1SC(C)(C)[C@@H]2C(=O)O | inactive
24 | O=C1c2c(O)ccc(Nc3ccc(CCO)cc3)c2C(=O)c2c([N+](=O)[O-])ccc(O)c21 | 54.5 µM (active)
25 | CCCN(CCC)c1c([N+](=O)[O-])cc(C(F)(F)F)c(N)c1[N+](=O)[O-] | 54.3 µM (active)
26 | Oc1ccc2c(c1)-c1ccccc1C2 | inactive
27 | Oc1c(Cl)cc(Cl)c2cccnc12 | inactive
28 | Oc1cccc(-c2c3nc(c(-c4cccc(O)c4)c4ccc([nH]4)c(-c4cccc(O)c4)c4nc(c(-c5cccc(O)c5)c5ccc2[nH]5)CC4)C=C3)c1 | 29.8 µM (active) and 21.1 µM (active)
29 | C=C(C)C(=O)OCC[N+](C)(C)C | inactive
30 | CCCCCCCC[N+](CCCCCCCC)(CCCCCCCC)CCCCCCCC | 21.6 µM (active)
31 | CCCC1O[C@@H]2C[C@H]3[C@@H]4CCC5=CC(=O)C=C[C@]5(C)[C@H]4[C@@H](O)C[C@]3(C)[C@]2(C(=O)CO)O1 (stereo partly specified) | inactive and 61.2 µM (active)
32 | N#CSc1ccc(N)c([N+](=O)[O-])c1 | 38.8 µM (active)
33 | On1ccccc1=S | 0.539 µM (active)
34 | COc1ccc(C(=O)/C(Br)=C\C(=O)O)cc1 | 17.2 µM (active)
35 | CCCCCCCCCCCCCCCC[N+](C)(C)CCN(Cc1ccc(OC)cc1)c1ncccn1 | inactive
36 | O=C1Cc2cc(CCN3CCN(c4nsc5ccccc45)CC3)c(Cl)cc2N1 | inactive and 26.6 µM (active)
37 | C=CC(=O)OCC(CO)(COCC(COC(=O)C=C)(COC(=O)C=C)COC(=O)C=C)COC(=O)C=C | 1.7 µM (active)
38 | [O-][n+]1ccccc1SSc1cccc[n+]1[O-] | 0.188 µM (active)
39 | Oc1ccc2cc(SSc3ccc4cc(O)ccc4c3)ccc2c1 | 54.5 µM (active)
40 | Cc1nc(-c2ccc3c(c2)CCN(CCC2CCC(NC(=O)/C=C/c4ccc(F)cc4)CC2)CC3)no1 (stereo unspecified) | inactive

Molecular target: Aryl hydrocarbon receptor (Homo sapiens) (UniProt P35869)
Sequence (P35869 whole entry, looked up): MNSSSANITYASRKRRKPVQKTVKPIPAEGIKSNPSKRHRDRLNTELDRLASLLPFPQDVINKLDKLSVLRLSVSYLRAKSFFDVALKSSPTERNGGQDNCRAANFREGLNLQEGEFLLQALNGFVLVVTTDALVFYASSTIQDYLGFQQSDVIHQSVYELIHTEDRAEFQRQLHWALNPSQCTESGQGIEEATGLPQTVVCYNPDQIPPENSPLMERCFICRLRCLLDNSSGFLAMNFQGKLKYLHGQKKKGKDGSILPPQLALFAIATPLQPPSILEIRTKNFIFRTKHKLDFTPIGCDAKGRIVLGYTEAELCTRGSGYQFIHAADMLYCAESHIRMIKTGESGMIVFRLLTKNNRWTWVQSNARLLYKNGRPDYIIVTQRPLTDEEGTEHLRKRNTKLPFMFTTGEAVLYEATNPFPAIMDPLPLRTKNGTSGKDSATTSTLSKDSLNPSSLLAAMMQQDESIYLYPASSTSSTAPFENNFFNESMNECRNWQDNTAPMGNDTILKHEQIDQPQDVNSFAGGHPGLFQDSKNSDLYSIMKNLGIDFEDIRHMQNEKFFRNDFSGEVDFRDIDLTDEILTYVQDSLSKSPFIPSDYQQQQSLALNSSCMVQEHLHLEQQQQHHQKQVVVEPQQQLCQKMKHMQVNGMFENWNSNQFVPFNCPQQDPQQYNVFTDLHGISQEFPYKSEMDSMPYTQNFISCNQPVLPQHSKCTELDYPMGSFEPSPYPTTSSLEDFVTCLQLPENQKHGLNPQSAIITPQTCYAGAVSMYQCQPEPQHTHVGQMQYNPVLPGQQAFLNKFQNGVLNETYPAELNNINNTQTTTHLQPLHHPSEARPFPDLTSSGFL
Test: qHTS assay to identify small molecule that activate the aryl hydrocarbon receptor (AhR) signaling pathway (AID 743085); note: nearly all actives have a fitted effect of over 15% in size
Conditions: HepG2 AhR-luc (HG2L7.5c1), luciferase, 24 h; series mostly up to 70.3 µM
Summary of the method: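 AhR agonist activity is inferred from enhanced light output of a DRE-controlled firefly luciferase reporter in HepG2 cells, measured with ONE-Glo following 24 h treatment at 37C.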

Row | SMILES | Potency
41 | Cc1ccc(-n2nc(C(C)(C)C)cc2NC(=O)Nc2ccc(OCCN3CCOCC3)c3ccccc23)cc1 | 15 µM (active)
42 | CN1CCC(Nc2ncc3ncnc(Nc4ccc(F)c(Cl)c4)c3n2)CC1 | 13.3 µM (active)
43 | O=C1C=CC(=O)N1 | inactive
44 | CC(C)(C)NC(=O)[C@@H]1C[C@@H]2CCCC[C@@H]2CN1C[C@@H](O)[C@H](Cc1ccccc1)NC(=O)[C@H](CC(N)=O)NC(=O)c1ccc2ccccc2n1 | inactive
45 | CC(C)CCCCCCCCCCCCCCC(=O)O | inactive
46 | CCCCc1oc2ccc(NS(C)(=O)=O)cc2c1C(=O)c1ccc(OCCCN(CCCC)CCCC)cc1 | inactive
47 | Cc1cccc(CN2CCN(C(c3ccccc3)c3ccc(Cl)cc3)CC2)c1 (stereo unspecified) | inactive
48 | O=C(Nc1cccc(Cl)c1)OCC#CCCl | inactive
49 | Cc1onc(-c2c(Cl)cccc2Cl)c1C(=O)N[C@@H]1C(=O)N2[C@@H]1SC(C)(C)[C@@H]2C(=O)O | inactive
50 | O=C1c2c(O)ccc(Nc3ccc(CCO)cc3)c2C(=O)c2c([N+](=O)[O-])ccc(O)c21 | 6.86 µM (active)
51 | Oc1ccc2c(c1)-c1ccccc1C2 | 15.4 µM (active)
52 | Oc1c(Cl)cc(Cl)c2cccnc12 | 4.73 µM (active)
53 | C=C(C)C(=O)OCC[N+](C)(C)C | inactive
54 | CCCC1O[C@@H]2C[C@H]3[C@@H]4CCC5=CC(=O)C=C[C@]5(C)[C@H]4[C@@H](O)C[C@]3(C)[C@]2(C(=O)CO)O1 (stereo partly specified) | inactive
55 | COc1ccc(C(=O)/C(Br)=C\C(=O)O)cc1 | inactive
56 | CCCCCCCCCCCCCCCC[N+](C)(C)CCN(Cc1ccc(OC)cc1)c1ncccn1 | inactive
57 | O=C1Cc2cc(CCN3CCN(c4nsc5ccccc45)CC3)c(Cl)cc2N1 | 15 µM (active) and inactive
58 | C=CC(=O)OCC(CO)(COCC(COC(=O)C=C)(COC(=O)C=C)COC(=O)C=C)COC(=O)C=C | inactive
59 | [O-][n+]1ccccc1SSc1cccc[n+]1[O-] | inactive
60 | CSc1ccc2c(c1)C(N1CCN(C)CC1)Cc1ccccc1S2 (stereo unspecified) | inactive
61 | Oc1ccc2cc(SSc3ccc4cc(O)ccc4c3)ccc2c1 | inactive
